This passage reports binding signal results from PMC7862700, “An all-to-all approach to the identification of sequence-specific readers for epigenetic DNA modifications on cytosine”.

Common to all, as to test: DAPPL (digital affinity profiling via proximity ligation, sequencing); 10 mM Tris-HCl pH 7.5, 50 mM NaCl, 1 mM DTT, 4% glycerol, room temperature, 30 min; GST-TFs on glutathione beads, 16-mer random dsDNA library, 0.1% formaldehyde crosslink after washing; high values mean tight binding
One assay addresses T1, FEV (Homo sapiens, UniProt Q99581 1-238).
T1 sequence: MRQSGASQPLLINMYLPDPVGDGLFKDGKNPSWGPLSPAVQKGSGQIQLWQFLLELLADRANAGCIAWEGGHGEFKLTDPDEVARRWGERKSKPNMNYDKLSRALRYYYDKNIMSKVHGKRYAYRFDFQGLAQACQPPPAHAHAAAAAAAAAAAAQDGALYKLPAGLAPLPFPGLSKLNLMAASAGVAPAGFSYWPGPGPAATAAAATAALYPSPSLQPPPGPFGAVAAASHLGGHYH
The settings on record: protein: recombinant; tags: N-terminal GST; dsDNA, one strand shown. Summed up:
(§1)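 Yeast served to express human transcription factors as GST fusions, which were then captured on glutathione beads and labelled with DNA barcodes. Pooled with a tag-only sample, they were incubated with 200 nmole of a 16-mer random double-stranded DNA library for 30 min at room temperature in Tris/NaCl/DTT/glycerol buffer, washed, crosslinked with 0.1% formaldehyde, ligated by proximity, amplified by PCR and sequenced. Dividing each hexamer's read frequency for a factor by its frequency for the tag-only sample gives the binding signal.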

The target of the next assay is ETV5 (Homo sapiens, UniProt P41161 1-510). The settings on record: protein: recombinant; tags: N-terminal GST; dsDNA, one strand shown. In short, it runs like this:
as §1

Another assay has as its target HSF1 (Homo sapiens, UniProt Q00613 1-529). The conditions noted are these: protein: recombinant; tags: N-terminal GST; chain copies: 3; dsDNA, one strand shown. Summed up: as §1
In another assay the target is T2, SPIC (Homo sapiens, UniProt Q8N5J4 1-248).
T2 sequence: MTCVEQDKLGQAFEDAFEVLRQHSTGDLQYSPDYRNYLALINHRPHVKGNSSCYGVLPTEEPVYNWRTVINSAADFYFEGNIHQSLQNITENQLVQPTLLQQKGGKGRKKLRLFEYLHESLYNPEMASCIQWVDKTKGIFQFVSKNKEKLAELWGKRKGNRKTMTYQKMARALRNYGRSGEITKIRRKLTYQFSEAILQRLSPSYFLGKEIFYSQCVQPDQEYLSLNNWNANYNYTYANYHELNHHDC
The conditions noted are these: protein: recombinant; tags: N-terminal GST; dsDNA, one strand shown. Summed up: as §1

The target of a further assay is ELF4 (Homo sapiens, UniProt Q99607 1-663). The conditions noted are these: protein: recombinant; tags: N-terminal GST; dsDNA, one strand shown. Summed up: as §1
The target of another assay is T3, ELK4 (Homo sapiens, UniProt P28324-2 1-405).
T3 sequence: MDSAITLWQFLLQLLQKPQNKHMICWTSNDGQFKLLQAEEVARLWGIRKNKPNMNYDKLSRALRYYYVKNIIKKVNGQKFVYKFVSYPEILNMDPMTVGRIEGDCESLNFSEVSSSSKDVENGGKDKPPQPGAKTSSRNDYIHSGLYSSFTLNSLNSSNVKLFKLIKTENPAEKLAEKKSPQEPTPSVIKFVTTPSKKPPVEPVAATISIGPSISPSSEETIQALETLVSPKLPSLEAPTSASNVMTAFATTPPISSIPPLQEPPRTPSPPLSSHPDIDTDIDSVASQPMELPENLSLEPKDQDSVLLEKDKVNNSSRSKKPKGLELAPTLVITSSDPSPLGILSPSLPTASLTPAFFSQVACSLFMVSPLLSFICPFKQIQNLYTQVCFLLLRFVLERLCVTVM
The settings on record: protein: recombinant; tags: N-terminal GST; dsDNA, one strand shown. In short, it runs like this:
as §1

The next assay concerns the target T4, ETV2 (Homo sapiens, UniProt O00321 1-342).
T4 sequence: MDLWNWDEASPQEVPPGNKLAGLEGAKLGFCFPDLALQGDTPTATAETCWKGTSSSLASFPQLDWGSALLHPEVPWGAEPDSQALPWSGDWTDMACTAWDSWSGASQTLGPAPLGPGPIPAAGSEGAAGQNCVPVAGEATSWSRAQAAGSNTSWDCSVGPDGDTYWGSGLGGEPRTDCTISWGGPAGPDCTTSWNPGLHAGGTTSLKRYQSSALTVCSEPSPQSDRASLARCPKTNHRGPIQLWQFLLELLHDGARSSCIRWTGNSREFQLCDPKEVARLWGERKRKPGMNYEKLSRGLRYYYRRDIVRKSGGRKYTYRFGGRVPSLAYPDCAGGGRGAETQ
The conditions noted are these: protein: recombinant; tags: N-terminal GST; dsDNA, one strand shown. In short, it runs like this:
as §1

For the next assay, the target named is T5, ELF3 (Homo sapiens, UniProt P78545 1-371).
T5 sequence: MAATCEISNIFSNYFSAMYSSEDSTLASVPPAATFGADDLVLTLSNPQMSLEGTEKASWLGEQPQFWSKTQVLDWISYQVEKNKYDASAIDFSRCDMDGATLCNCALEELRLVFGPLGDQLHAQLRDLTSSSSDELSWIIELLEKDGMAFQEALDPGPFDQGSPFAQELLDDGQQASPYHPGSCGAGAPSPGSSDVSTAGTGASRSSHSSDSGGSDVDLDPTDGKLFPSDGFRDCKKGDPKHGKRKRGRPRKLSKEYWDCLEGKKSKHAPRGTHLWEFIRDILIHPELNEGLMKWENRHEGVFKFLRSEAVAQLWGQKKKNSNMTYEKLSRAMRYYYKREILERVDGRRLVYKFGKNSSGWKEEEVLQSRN
The conditions noted are these: protein: recombinant; tags: N-terminal GST; dsDNA, one strand shown. In short, it runs like this:
as §1

The next assay concerns the target CRX (Homo sapiens, UniProt O43186 1-299). The settings on record: protein: recombinant; tags: N-terminal GST; dsDNA, one strand shown. Summed up: as §1
A further assay addresses ETV1 (Homo sapiens, UniProt P50549 1-477). The settings on record: protein: recombinant; tags: N-terminal GST; dsDNA, one strand shown. Summed up: as §1
A further assay has as its target T6, ERF (Homo sapiens, UniProt P50548 1-548).
T6 sequence: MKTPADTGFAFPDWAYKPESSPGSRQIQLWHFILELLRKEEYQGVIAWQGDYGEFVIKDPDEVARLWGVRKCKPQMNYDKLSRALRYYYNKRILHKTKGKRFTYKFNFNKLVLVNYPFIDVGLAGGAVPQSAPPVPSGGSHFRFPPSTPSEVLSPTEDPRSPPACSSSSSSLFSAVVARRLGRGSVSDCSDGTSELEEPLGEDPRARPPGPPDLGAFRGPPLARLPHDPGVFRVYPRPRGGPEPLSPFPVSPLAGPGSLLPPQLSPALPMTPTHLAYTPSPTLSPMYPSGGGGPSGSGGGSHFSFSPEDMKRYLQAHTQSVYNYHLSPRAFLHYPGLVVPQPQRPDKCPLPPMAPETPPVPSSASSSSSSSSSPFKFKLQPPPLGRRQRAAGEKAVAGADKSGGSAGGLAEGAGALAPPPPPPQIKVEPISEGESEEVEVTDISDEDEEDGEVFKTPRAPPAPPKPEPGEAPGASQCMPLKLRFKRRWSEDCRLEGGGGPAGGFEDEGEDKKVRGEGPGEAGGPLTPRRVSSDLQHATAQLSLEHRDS
The settings on record: protein: recombinant; tags: N-terminal GST; dsDNA, one strand shown. In short, it runs like this: as §1

A further assay has as its target T7, ETV3L (Homo sapiens, UniProt Q6ZN32 1-361).
T7 sequence: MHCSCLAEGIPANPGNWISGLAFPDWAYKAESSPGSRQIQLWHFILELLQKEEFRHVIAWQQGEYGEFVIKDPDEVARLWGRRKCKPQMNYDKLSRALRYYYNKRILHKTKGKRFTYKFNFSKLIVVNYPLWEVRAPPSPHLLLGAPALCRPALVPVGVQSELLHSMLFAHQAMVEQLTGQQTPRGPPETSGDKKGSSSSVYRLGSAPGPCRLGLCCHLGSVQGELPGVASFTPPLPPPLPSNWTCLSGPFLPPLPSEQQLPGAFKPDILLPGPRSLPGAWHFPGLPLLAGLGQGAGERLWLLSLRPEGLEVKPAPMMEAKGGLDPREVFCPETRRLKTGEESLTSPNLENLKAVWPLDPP
The conditions noted are these: protein: recombinant; tags: N-terminal GST; dsDNA, one strand shown. Summed up: as §1

A further assay concerns the target T8, ETS2 (Homo sapiens, UniProt P15036 1-469).
T8 sequence: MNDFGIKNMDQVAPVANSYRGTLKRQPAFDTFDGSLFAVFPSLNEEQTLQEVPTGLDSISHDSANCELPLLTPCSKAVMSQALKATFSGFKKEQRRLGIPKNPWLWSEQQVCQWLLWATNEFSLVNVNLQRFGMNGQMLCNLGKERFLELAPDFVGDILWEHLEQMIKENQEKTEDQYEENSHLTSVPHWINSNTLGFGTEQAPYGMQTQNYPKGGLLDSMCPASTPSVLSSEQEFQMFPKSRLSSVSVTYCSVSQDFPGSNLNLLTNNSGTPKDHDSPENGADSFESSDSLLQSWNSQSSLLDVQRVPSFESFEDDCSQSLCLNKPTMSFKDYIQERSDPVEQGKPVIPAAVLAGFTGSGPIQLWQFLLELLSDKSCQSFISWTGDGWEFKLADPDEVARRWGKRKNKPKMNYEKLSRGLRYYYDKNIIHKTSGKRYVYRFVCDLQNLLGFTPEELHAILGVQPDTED
The settings on record: protein: recombinant; tags: N-terminal GST; dsDNA, one strand shown. Summed up: as §1

For a further assay, the target named is T9, SPDEF (Homo sapiens, UniProt O95238 1-335).
T9 sequence: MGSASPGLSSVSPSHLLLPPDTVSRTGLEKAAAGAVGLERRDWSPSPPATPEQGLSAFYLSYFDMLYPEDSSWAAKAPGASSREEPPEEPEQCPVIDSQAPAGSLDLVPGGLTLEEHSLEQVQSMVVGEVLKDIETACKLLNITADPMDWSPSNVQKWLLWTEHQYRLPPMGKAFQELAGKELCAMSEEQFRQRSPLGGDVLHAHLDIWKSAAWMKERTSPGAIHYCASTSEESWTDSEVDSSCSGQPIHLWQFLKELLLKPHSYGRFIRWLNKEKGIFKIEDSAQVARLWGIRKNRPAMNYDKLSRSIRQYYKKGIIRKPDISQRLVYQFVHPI
The settings on record: protein: recombinant; tags: N-terminal GST; dsDNA, one strand shown. Summed up:
as §1

The next assay concerns the target T10, ETV7 (Homo sapiens, UniProt Q9Y603 1-341).
T10 sequence: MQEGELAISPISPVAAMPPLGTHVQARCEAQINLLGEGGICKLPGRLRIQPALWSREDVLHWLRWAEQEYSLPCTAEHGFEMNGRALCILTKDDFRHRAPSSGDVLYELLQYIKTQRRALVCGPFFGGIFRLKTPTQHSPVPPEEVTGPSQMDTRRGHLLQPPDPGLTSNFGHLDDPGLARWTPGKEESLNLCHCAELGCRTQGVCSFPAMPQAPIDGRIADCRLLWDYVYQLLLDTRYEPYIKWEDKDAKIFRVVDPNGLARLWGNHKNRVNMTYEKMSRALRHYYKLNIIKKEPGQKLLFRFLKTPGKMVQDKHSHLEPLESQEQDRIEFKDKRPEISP
The settings on record: protein: recombinant; tags: N-terminal GST; dsDNA, one strand shown. Summed up: as §1

The target of another assay is T11, ELF5 (Homo sapiens, UniProt Q9UKW6-2 1-255).
T11 sequence: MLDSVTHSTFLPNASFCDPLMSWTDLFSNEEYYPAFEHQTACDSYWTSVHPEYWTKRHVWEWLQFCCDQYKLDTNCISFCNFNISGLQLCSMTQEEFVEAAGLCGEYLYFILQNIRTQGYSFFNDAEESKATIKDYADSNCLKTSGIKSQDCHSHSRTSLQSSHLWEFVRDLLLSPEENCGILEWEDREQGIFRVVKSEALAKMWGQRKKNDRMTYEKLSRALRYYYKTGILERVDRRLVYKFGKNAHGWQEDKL
The settings on record: protein: recombinant; tags: N-terminal GST; dsDNA, one strand shown. Summed up:
as §1

The target in another assay is T12, ETV3 (Homo sapiens, UniProt P41162-2 1-143).
T12 sequence: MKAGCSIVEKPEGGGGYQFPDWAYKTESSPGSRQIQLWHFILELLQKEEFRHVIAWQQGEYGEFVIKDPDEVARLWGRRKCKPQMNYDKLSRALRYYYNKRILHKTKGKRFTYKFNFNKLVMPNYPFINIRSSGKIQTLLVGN
The conditions noted are these: protein: recombinant; tags: N-terminal GST; dsDNA, one strand shown. In short, it runs like this:
as §1

Another assay deals with ETV6 (Homo sapiens, UniProt P41212 1-452). The settings on record: protein: recombinant; tags: N-terminal GST; dsDNA, one strand shown. Summed up:
as §1

Chain of ETV5 (P41161 whole entry): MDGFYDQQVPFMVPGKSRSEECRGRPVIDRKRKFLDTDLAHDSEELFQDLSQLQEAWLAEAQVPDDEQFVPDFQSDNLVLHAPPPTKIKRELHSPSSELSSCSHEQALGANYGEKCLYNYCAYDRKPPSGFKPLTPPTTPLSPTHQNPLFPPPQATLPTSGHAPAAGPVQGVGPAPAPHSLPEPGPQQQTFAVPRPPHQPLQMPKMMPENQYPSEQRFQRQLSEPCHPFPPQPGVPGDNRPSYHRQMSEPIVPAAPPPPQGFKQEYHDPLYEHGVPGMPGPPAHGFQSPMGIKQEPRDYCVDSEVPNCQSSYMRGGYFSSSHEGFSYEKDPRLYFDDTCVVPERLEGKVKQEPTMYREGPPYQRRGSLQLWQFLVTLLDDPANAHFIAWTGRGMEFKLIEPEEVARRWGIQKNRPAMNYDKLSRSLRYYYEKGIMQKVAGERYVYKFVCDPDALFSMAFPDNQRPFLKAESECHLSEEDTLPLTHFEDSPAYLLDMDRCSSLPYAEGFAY
Chain of ETV1 (P50549 whole entry): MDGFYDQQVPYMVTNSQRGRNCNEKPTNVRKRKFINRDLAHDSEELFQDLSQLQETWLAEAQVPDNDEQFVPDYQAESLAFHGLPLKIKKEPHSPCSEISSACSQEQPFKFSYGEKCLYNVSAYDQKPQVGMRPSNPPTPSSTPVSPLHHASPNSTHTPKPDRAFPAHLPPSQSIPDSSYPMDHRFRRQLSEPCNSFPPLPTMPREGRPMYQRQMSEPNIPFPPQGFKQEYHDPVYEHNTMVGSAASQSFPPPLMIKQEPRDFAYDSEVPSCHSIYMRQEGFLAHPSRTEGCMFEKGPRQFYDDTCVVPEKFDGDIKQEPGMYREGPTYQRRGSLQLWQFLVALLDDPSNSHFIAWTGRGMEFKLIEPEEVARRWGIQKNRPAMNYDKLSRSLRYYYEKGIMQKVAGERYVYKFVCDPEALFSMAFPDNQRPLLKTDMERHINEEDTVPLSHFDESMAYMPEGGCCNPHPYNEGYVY
Chain of ETV6 (P41212 whole entry): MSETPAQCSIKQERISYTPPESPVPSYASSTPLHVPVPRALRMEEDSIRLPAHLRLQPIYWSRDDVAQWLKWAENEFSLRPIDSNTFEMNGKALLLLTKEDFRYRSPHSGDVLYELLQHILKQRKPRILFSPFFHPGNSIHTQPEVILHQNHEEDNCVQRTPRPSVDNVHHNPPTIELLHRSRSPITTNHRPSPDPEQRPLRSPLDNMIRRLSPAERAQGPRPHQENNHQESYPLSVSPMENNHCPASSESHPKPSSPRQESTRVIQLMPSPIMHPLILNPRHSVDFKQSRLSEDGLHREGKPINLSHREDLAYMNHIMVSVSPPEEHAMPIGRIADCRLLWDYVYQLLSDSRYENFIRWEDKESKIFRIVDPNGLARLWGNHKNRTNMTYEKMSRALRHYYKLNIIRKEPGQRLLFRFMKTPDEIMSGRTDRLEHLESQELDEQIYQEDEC
Chain of HSF1 (Q00613 whole entry): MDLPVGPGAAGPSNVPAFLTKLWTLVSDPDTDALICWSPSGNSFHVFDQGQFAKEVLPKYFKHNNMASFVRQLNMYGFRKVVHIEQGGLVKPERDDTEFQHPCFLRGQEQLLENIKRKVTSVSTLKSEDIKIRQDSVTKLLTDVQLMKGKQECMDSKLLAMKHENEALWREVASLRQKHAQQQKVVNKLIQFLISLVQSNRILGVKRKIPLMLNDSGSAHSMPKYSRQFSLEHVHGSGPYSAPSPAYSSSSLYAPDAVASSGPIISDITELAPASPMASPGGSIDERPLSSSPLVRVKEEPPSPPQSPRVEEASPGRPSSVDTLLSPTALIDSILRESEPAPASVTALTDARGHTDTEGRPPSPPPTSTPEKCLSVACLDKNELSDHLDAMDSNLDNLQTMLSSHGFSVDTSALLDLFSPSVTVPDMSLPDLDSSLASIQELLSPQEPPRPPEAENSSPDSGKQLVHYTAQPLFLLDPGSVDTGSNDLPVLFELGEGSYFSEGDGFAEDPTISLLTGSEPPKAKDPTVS
Chain of CRX (O43186 whole entry): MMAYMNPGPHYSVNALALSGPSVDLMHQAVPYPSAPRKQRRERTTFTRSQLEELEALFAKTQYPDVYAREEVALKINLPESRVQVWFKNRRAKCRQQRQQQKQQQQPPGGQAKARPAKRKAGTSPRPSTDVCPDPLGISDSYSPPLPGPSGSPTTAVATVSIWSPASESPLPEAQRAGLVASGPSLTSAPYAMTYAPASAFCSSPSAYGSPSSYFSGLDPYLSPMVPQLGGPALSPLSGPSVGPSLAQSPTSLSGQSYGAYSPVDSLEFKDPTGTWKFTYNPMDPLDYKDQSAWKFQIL
Chain of ELF4 (Q99607 whole entry): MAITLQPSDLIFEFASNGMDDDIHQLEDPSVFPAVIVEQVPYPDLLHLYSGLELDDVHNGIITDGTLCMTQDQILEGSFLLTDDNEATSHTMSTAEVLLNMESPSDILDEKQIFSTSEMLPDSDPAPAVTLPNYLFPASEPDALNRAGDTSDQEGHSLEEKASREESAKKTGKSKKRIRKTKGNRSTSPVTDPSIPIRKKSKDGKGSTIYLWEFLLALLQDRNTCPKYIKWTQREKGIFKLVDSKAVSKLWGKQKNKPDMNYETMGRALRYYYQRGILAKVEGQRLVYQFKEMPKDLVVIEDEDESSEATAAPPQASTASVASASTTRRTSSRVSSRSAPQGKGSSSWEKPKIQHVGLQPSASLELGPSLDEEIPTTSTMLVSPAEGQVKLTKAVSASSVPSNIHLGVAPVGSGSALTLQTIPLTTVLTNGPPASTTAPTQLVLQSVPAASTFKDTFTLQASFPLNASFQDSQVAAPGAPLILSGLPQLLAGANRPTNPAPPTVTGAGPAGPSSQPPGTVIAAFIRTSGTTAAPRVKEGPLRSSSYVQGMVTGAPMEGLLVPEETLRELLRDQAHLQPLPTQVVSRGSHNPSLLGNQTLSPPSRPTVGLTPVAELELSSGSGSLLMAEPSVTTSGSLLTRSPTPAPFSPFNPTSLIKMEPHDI

For AATGGC, the binding signal is 1.52 fold enrichment (6-mer frequency, TF over GST control) in the assay with FEV; 1.42 fold enrichment (6-mer frequency, TF over GST control) with ETV5; 1.28 fold enrichment (6-mer frequency, TF over GST control) with HSF1; 1.61 fold enrichment (6-mer frequency, TF over GST control) with SPIC; 1.29 fold enrichment (6-mer frequency, TF over GST control) in the assay with ELF4; 1.52 fold enrichment (6-mer frequency, TF over GST control) in the assay with ELK4. Besides, the binding signal with ETV2 was 1.26 fold enrichment (6-mer frequency, TF over GST control); with ELF3 it was 1.55 fold enrichment (6-mer frequency, TF over GST control); in the assay with CRX, 1.26 fold enrichment (6-mer frequency, TF over GST control); with ETV1, 1.44 fold enrichment (6-mer frequency, TF over GST control); with ERF it was 1.25 fold enrichment (6-mer frequency, TF over GST control); with ETV3L, 1.3 fold enrichment (6-mer frequency, TF over GST control). Further, the binding signal is 1.39 fold enrichment (6-mer frequency, TF over GST control) with ETS2; 1.29 fold enrichment (6-mer frequency, TF over GST control) in the assay with SPDEF; 1.32 fold enrichment (6-mer frequency, TF over GST control) with ETV7; 1.44 fold enrichment (6-mer frequency, TF over GST control) with ELF5; 1.41 fold enrichment (6-mer frequency, TF over GST control) with ETV3; 1.51 fold enrichment (6-mer frequency, TF over GST control) with ETV6.
